Our source for the Percent Effect values is ChEMBL document CHEMBL3988442, “University of Dundee, Small-Polar-MMV Screening Library” (2021).

Structures are written as SMILES.

Assay [1] deals with T1, Aspartate--tRNA(Asp/Asn) ligase (Mycobacterium tuberculosis (strain ATCC 25618 / H37Rv)) (UniProt P9WFW3).
T1 sequence (whole entry): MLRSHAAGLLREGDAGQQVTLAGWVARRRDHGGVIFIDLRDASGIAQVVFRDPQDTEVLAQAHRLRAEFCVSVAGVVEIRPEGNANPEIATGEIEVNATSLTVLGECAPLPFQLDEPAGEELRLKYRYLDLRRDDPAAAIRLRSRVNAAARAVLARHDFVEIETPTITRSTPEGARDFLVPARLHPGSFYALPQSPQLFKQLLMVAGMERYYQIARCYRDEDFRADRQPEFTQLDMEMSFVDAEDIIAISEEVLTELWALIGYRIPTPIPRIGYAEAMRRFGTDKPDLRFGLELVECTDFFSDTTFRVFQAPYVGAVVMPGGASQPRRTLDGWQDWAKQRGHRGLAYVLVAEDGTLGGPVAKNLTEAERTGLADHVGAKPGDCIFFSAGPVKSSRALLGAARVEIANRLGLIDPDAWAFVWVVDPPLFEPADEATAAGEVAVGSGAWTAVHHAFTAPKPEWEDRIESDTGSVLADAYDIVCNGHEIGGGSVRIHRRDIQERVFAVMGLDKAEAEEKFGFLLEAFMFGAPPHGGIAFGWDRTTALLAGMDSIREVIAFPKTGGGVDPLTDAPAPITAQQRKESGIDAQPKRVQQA
Put plainly: Assay for Asp RNA synthetase-1 from Mycobacterium tuberculosis. In kind it is functional. The arrangement: scale not given: direction of the effect not stated beside the values. The settings on record: 30 µM.

Assay [2] has as its target Shiga toxin 2 (Escherichia coli O157:H7) (UniProt P09385+P09386). Put plainly: E. coli 0.157:H7 Shiga Toxin SOP - stx2 screening assay. In kind it is functional. The arrangement: scale not given: direction of the effect not stated beside the values. As to conditions: 30 µM.

Turning to `Cc1cc(C(C)C(=O)N2CCCN(Cc3cscn3)CC2)c(C)o1` (configuration not stated), the Percent Effect in assay [1] is -4.75%; in assay [2] it was 19.4%.
For `CNC1CCCN(Cc2noc(C3CC3)n2)C1` (configuration not stated), the Percent Effect in assay [1] is -0.881%; in assay [2] it was -5.27%.
On to `Cc1nn(C)c(N(C)C)c1CNCCCN(C)S(C)(=O)=O`, for which the values for the Percent Effect in assay [1] and in assay [2] were -6.1% and -43.8%, respectively.
`COc1ccc(CNC(=O)C2(C#N)CCCC2)cc1`: the Percent Effect in assay [1] stood at 2.12%; in assay [2], 8.48%.
With `CCN(CC)C(CNC(=O)c1ccc(S(C)(=O)=O)cc1)c1ccco1` (configuration not stated), the Percent Effect is -0.521% in assay [1] and -4.44% in assay [2].
Consider `CC1c2ncc(Cn3cncn3)n2CCN1C(=O)C1CCOCC1` (configuration not stated), for which the Percent Effect is 3.23% in assay [1] and -10.6% in assay [2].
The corresponding values for `COc1cc(C)nc(N2CCN(C(=O)c3ccccc3C)CC2)n1` are 6.7% and 3.55%.
Take `Cc1c[nH]nc1C1CCCCN1C(=O)Cn1cc(Cl)cn1` (configuration not stated): the figures for the Percent Effect in assay [1] and in assay [2] were 4.25% and 10.4%, respectively.
Turning to `O=C(NCc1cc(O)ncn1)C1COc2ccccc2C1` (configuration not stated), the Percent Effect in assay [1] is -3.92%; in assay [2] it was 12.8%.
Consider `CC(C)CN(C)c1ccc(C(=O)N2CCCC2c2cnn(C)c2)cn1` (configuration not stated), for which the Percent Effect in assay [1] was -2.28%; in assay [2], 21%.
`COc1ccc(C(=O)NS(=O)(=O)c2ccc(C#N)cc2C(F)(F)F)cc1`: the Percent Effect in assay [1] was -0.26%; in assay [2], 8.91%.
On to `Cn1cc(CN2CCC3(CC2)CC(c2ccncc2)C(=O)N3)cn1` (configuration not stated), for which the Percent Effect in assay [1] is 12.5%; in assay [2] it was -4.24%.
The corresponding values for `Cc1ccccc1CN(C)Cc1nc2c(cnn2C)c(=O)[nH]1` are 0.633% and -4.87%.
Take `CC(OCC(F)(F)F)C(=O)NCc1ccc(-n2cncn2)nc1` (configuration not stated): the Percent Effect is -3.63% in assay [1] and -8.85% in assay [2].
For `Cc1ccccc1-c1cc(C(=O)N2CCn3c(C)nnc3C2)[nH]n1` the same measures were -2.28% and -13.5%.
As to `Cc1cc(C(=O)NCC2COCc3c(C)nnn3C2)no1` (configuration not stated), the Percent Effect in assay [1] was 2.38%; in assay [2], -17.1%.
For `CNS(=O)(=O)c1cccc(CNC(=O)c2c(C)oc(C)c2C)c1` the same measures were -7.7% and -67.3%.
The corresponding values for `CN(Cc1ccccc1)C(=O)c1nc(S(C)(=O)=O)n2ccccc12` are -4.08% and 20.9%.
In the case of `Cc1cc(C)nc(NC(=O)C(C)Oc2ccc3c(c2)OCO3)n1` (configuration not stated), the Percent Effect is 12.6% in assay [1] and -50% in assay [2].
For `O=C(Cc1ccc(F)cc1)NCCNCC1CNc2ccnn2C1` (configuration not stated) the same measures were -2.44% and -33.6%.
Regarding `CCN(CC)C(=O)Cn1ccc2cc(NC(=O)C3CCCO3)ccc21` (configuration not stated), the Percent Effect was -4.41% in assay [1] and -1.75% in assay [2].
As for `Nc1nc(CCC(=O)N2CCOC(CC3CCCCC3)C2)cs1` (configuration not stated), the Percent Effect in assay [1] is -4.71%; in assay [2], 19%.
The corresponding values for `Nc1cc(CCC2CN(Cc3ccc(C(=O)O)cc3)CCO2)ccn1` (configuration not stated) are 2.72% and 55.2%.
Regarding `c1ccc(-c2ccc3nc(C4CCN(CC5CC5)CC4)nn3c2)cc1`, the Percent Effect is 1.41% in assay [1] and -51.6% in assay [2].
With `COc1ccccc1OCCC(=O)N1CCCC1Cn1cc(C)cn1` (configuration not stated), the Percent Effect is -0.922% in assay [1] and 29.9% in assay [2].
The corresponding values for `O=C(c1ccc[nH]1)N1C[C@H]2CC[C@@H]1CN(c1ncccn1)C2` are -4.31% and -5.71%.
Turning to `Cc1nnc(N2CCCC3(CN(Cc4ccc(C)s4)CCO3)C2)o1` (configuration not stated), the Percent Effect in assay [1] is 0.479%; in assay [2], -45.3%.
The corresponding values for `Cc1noc(C(C)C)c1C(=O)NCc1cc(F)cc(F)c1` are -4.07% and 14.2%.
As to `O=C(Nc1cnn(CCN2CCOCC2)c1)c1ccccc1O`, the Percent Effect is -0.989% in assay [1] and -13.8% in assay [2].
The corresponding values for `Cc1cccc(NC(=O)c2sccc2C)n1` are -4.94% and -1.59%.
In the case of `Cc1noc(C)c1C(=O)NCc1ccnc(OCC(F)(F)F)c1`, the Percent Effect is -0.189% in assay [1] and 10.8% in assay [2].
As to `O=C(CCc1cccs1)N1CCC(Nc2cccnn2)CC1`, the figures for the Percent Effect in assay [1] and in assay [2] were -2.47% and -26.6%, respectively.
With `COc1cccc(F)c1C(=O)N1C[C@@H](CN(C)CCO)[C@@H](CO)C1`, the Percent Effect in assay [1] is -0.268%; in assay [2] it was -11.4%.
With `Cc1n[nH]cc1CNc1ccc2c(c1)N(C(=O)OC(C)(C)C)CCC2`, the Percent Effect in assay [1] is 6.33%; in assay [2], -17.7%.
In the case of `Cc1nc(C2CCCN(C(=O)c3ccc(Cn4cccn4)o3)C2)no1` (configuration not stated), the Percent Effect was -5.64% in assay [1] and 12.3% in assay [2].
For `N#Cc1cc(NC(=O)c2ccccc2)ccc1N1CCC(O)CC1` the same measures were -1.51% and -18.7%.
For `CCOc1ccc(N(CC(=O)c2ccccc2)C2=NCCCCC2)cc1` the same measures were 1.35% and -5.46%.
As for `CC(C)(C)C(=O)NS(=O)(=O)c1ccc(C#N)cc1C(F)(F)F`, the Percent Effect in assay [1] was 0.681%; in assay [2] it was 21.9%.
Consider `Cc1nn(C)c(C)c1C1CCCN1Cc1nc(-c2ccco2)no1` (configuration not stated), for which the Percent Effect in assay [1] was -6.56%; in assay [2], -26.9%.
The corresponding values for `CC(C)c1csc(C2CCCN(C(=O)c3ccc(=O)n(C)n3)C2)n1` (configuration not stated) are -1.11% and -6.52%.
For `Cc1cc(NCc2cc3n(n2)CCCN(S(C)(=O)=O)C3)ncn1` the same measures were -7.29% and 25.2%.
The corresponding values for `Cc1cnn(CC2CCCN2CC(=O)Nc2cc(C)nn2C)c1` (configuration not stated) are 0.972% and -20.9%.
On to `O=C(NCCCO)Nc1cccc(Cl)c1F`, for which the Percent Effect was 1.48% in assay [1] and -9.57% in assay [2].
In the case of `Cn1ccc(C(=O)N2CCN(c3ncccn3)CC2)cc1=O`, the Percent Effect in assay [1] was determined as 1.62%; in assay [2], 22.4%.
In the case of `CCN1CCC(NC(=O)CN2CCc3c(nc(C4CC4)n3C)C2)CC1`, the Percent Effect in assay [1] was -3.88%; in assay [2] it was 7.04%.
For `COCCN1CCCC12CCN(C(=O)CC1CCCC1)CC2` the same measures were -1.62% and -6.17%.
For the compound `COc1cccc2c1OCC(CNC(=O)CNC(N)=O)C2` (configuration not stated), the Percent Effect in assay [1] is 4.22%; in assay [2] it was 11.9%.
On to `CC1CN(C)CCN1C(=O)c1ccn(-c2cccc(Cl)c2)n1` (configuration not stated), for which the Percent Effect in assay [1] was -2.06%; in assay [2] it was -4.97%.
As to `Cc1nnc2n1CCN(C(C(=O)NC1CC1)c1ccccc1)C2` (configuration not stated), the Percent Effect in assay [1] was -4.48%; in assay [2], 15.2%.
The corresponding values for `CNC(=O)CS(=O)(=O)C1CCN(S(=O)(=O)c2ccccc2Br)CC1` are -6.53% and -14%.
Consider `O=C(CSC1CCc2ccccc2NC1=O)NCCO` (configuration not stated), for which the Percent Effect in assay [1] was 0.805%; in assay [2], -11.3%.
